Experiment [1] concerns Wnt5a (protein binding on small-molecule microarray). The experiment in a line: small molecules binding Wnt5a protein – biophysical, small-molecule microarray, 635/667 nm fluorescence, primary screen (AID 1142).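 Also: fluorescence read at 667 nm with signal to noise per printed feature.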 The conditions noted are these: 635 nm fluorescence, higher = more signal.
Experiment [2] can be described thus: ATP-based viability of Huh7 replicon cells – cell-based, CellTiter-Glo luminescence, basal, 48 h, cytotoxicity control for HCV replication inhibitor project, primary screen (AID 1143).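 Also: Huh7 hepatoma cells carrying a hepatitis C replication reporter with no stimulus; test concentration not given here.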 The conditions noted are these: higher = more signal, called active from +8 up or from −8 down.
Experiment [3] in a line: Pseudomonas biofilm growth suppression – PAO1 strain, BacTiter-Glo luminescence, LB-PBS, primary screen (AID 1144). The conditions noted are these: P. aeruginosa PAO1 biofilm, 12 h, higher = more signal.
Experiment [4] is described as follows: basal CRE-LacZ reporter activity in PC12 – cell-based, unstimulated, primary screen (AID 1145). The conditions noted are these: no forskolin, luminescence, 4.5 h, higher = more signal, called active from +8 up or from −8 down.
Experiment [5] is described as follows: forskolin-driven CRE-LacZ activity in PC12 – cell-based, CRE-LacZ reporter, forskolin-stimulated, primary screen (AID 1146).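 Also: PC12 cells with 6xCRE LacZ reporter stimulated by forskolin 10 µM; beta-galactosidase reporter signal reflecting CREB driven transcription.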 As to conditions: luminescence, 4.5 h, higher = more signal, called active from +8 up or from −8 down.
For experiment [6], the target named is Streptavidin (Streptomyces avidinii) (UniProt P22629). The experiment in a line: compounds binding control protein streptavidin – biophysical, small-molecule microarray, 635/667 nm fluorescence, artefact control for SMM compound annotation, primary screen (AID 1147).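 Also: signal reflects streptavidin binding to arrayed compounds as a control protein.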 The conditions noted are these: higher = more signal.
Chain of Streptavidin (Streptomyces avidinii) (P22629 whole entry, looked up): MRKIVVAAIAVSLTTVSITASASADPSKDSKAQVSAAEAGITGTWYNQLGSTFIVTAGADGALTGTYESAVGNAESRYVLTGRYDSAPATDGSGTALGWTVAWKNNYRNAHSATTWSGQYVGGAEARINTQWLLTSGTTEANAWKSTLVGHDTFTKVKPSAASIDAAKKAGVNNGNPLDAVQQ
Experiment [7] can be described thus: probe aInhba binding on compound microarray – biochemical, small-molecule microarray, 635/667 nm fluorescence, primary screen (AID 1148).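 Also: score merges 667nm spot fluorescence with signal-to-noise for antibody binding to printed compounds.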 The conditions noted are these: higher = more signal.
The target of experiment [8] is Torsin-1A (Homo sapiens) (UniProt O14656). The experiment in a line: TOR1A wild-type binding on microarray – cell lysate, small-molecule microarray, lysate, 635/667 nm, primary screen (AID 1149). As to conditions: COS7 hTOR1A-WT lysate, 635 nm fluorescence, higher = more signal.
Chain of Torsin-1A (Homo sapiens) (O14656 whole entry, looked up): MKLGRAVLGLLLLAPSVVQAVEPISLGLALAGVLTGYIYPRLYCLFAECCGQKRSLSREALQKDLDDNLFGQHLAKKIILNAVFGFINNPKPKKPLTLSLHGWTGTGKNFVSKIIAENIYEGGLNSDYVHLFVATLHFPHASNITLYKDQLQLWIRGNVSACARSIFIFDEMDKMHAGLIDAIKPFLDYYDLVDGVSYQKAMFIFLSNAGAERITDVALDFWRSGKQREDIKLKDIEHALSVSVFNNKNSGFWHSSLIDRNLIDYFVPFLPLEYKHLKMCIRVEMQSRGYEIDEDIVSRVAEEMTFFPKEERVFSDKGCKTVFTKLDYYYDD
Experiment [9] shares this target. The experiment can be described thus: torsin A mutant lysate binding on microarrays – cell lysate, small-molecule microarray, COS7 lysate, 635/667 nm fluorescence, primary screen (AID 1150).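 Also: score pools 667 nm emission and signal to noise measuring lysate protein binding.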 The conditions noted are these: COS7 hTOR1A mutant lysate, 635 nm fluorescence, higher = more signal.
The subject of experiment [10] is Sonic hedgehog protein (Shh). The experiment can be described thus: Sonic hedgehog microarray binding compounds – biochemical, small-molecule microarray, 635/667 nm fluorescence, primary screen (AID 1151).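 Also: Shh protein binding to compounds spotted on small-molecule microarray slides; score combines spot fluorescence intensity with signal-to-noise across triplicate slides.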 The conditions noted are these: 635 nm fluorescence, higher = more signal.
Experiment [11] can be described thus: optical density shifts of acrAB sulA E. coli – strain DRC41, OD650, 48 h, E. coli filamentation inducer project, primary screen (AID 1152).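 Also: E. coli MC1000 strain DRC41 lacking acrAB efflux pump and sulA.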 As to conditions: higher = more signal, called active from +8 up or from −8 down.
Experiment [12] can be described thus: probe aLefty1 binding on compound microarray – biochemical, small-molecule microarray, 635/667 nm fluorescence, primary screen (AID 1153).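 Also: score merges spot fluorescence with signal-to-noise ratio from the scanned slide images.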 The conditions noted are these: higher = more signal.
Experiment [13] can be described thus: plasmodial surface anion channel blockers, osmotic lysis – cell-based, P. falciparum Indochina, OD700, 1 h, primary screen (AID 1154). As to conditions: P. falciparum Indochina infected RBC osmotic lysis, higher = more signal, called active from +8 up or from −8 down.
The nature of experiment [14]: plasmodial surface anion channel blockers, osmotic lysis – cell-based, P. falciparum Indochina, OD700, 2 h, primary screen (AID 1155).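 Also: lysis reports solute entry through the parasite surface anion channel PSAC.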 As to conditions: P. falciparum Indochina infected erythrocytes, higher = more signal, called active from +8 up or from −8 down.
Experiment [15] can be described thus: changes in parasitized red cell lysis, either direction – P. falciparum Indochina, OD700, 3 h, PSAC antagonist project, primary screen (AID 1156). As to conditions: P. falciparum-infected erythrocytes, osmotic lysis, higher = more signal, called active from +8 up or from −8 down.
Experiment [16] in a line: plasmodial surface anion channel blockers, osmotic lysis – cell-based, P. falciparum Indochina, OD700, 18 h, primary screen (AID 1157). The conditions noted are these: P. falciparum Indochina infected erythrocytes, osmotic lysis OD700, 18 h; higher = more signal, called active from +8 up or from −8 down.
Experiment [17] is described as follows: S6 kinase pathway phospho-S6 level changes – cell-based, A549, cytoblot, luminescence, serum-stimulated, primary screen (AID 1158).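 Also: serum-stimulated A549 lung adenocarcinoma cells; signal is phosphorylated S6 detected by cytoblot immunostaining with HRP secondary.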 The conditions noted are these: 5 h, higher = more signal.
Experiment [18] has as its target NADPH oxidase 2 (Homo sapiens) (UniProt P04839). The experiment can be described thus: compounds shifting NOX2 Amplex Red fluorescence – cell-based, HEK293-NOX2, PMA-stimulated, NOX inhibitor project, primary screen (AID 1159). Also: test concentration not given here. As to conditions: 45 min, higher = more signal, called active from +8 up or from −8 down.
In experiment [19] the target is NADPH oxidase 4 (Homo sapiens) (UniProt Q9NPH5). The experiment in a line: compounds shifting NOX4 Amplex Red fluorescence – cell-based, HEK293-NOX4, tetracycline-induced, NOX inhibitor project, primary screen (AID 1160). As to conditions: HEK293-NOX4, Amplex Red H2O2 fluorescence, 45 min; higher = more signal, called active from +8 up or from −8 down.
Chain of NADPH oxidase 4 (Homo sapiens) (Q9NPH5 whole entry, looked up): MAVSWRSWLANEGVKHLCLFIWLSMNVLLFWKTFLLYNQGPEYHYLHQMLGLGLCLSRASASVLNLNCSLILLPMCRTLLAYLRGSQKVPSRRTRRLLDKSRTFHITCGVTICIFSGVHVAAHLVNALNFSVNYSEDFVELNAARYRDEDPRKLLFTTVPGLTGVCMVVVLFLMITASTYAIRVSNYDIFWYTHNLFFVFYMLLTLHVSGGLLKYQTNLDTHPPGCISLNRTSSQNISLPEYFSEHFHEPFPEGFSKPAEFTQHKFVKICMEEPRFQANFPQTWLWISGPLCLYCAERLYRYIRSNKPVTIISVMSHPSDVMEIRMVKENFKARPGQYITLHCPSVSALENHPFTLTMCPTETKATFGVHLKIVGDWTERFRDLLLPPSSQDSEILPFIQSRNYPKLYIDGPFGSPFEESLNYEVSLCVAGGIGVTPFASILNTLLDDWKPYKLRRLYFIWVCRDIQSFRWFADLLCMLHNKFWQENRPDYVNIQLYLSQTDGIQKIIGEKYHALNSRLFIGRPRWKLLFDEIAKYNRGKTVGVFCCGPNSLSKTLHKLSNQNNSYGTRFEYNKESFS
Experiment [20] has as its target NADPH oxidase 5 (Homo sapiens) (UniProt Q96PH1). The experiment can be described thus: compounds shifting NOX5 Amplex Red fluorescence – cell-based, HEK293-NOX5, NOX inhibitor project, primary screen (AID 1161). The conditions noted are these: HEK293-NOX5, ionomycin, 45 min, higher = more signal.

Activity calls are given as the source filed them. Unless noted, no rule for the calls is given here.

Chain of NADPH oxidase 2 (Homo sapiens) (P04839 whole entry, looked up): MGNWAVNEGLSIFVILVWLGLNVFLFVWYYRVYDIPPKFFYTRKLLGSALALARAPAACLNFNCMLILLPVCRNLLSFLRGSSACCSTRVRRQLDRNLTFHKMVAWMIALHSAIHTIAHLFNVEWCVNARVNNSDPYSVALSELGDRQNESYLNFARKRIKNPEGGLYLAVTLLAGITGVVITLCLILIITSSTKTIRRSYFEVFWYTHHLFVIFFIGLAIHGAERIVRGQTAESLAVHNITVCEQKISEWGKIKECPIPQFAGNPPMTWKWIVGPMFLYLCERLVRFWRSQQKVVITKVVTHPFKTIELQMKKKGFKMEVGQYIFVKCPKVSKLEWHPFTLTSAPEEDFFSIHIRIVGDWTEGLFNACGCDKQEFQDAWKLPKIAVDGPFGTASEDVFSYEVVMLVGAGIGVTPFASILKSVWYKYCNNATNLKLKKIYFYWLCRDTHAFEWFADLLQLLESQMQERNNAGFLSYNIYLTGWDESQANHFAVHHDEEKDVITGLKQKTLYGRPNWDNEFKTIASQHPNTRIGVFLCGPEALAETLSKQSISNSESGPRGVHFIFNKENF
Chain of NADPH oxidase 5 (Homo sapiens) (Q96PH1 whole entry, looked up): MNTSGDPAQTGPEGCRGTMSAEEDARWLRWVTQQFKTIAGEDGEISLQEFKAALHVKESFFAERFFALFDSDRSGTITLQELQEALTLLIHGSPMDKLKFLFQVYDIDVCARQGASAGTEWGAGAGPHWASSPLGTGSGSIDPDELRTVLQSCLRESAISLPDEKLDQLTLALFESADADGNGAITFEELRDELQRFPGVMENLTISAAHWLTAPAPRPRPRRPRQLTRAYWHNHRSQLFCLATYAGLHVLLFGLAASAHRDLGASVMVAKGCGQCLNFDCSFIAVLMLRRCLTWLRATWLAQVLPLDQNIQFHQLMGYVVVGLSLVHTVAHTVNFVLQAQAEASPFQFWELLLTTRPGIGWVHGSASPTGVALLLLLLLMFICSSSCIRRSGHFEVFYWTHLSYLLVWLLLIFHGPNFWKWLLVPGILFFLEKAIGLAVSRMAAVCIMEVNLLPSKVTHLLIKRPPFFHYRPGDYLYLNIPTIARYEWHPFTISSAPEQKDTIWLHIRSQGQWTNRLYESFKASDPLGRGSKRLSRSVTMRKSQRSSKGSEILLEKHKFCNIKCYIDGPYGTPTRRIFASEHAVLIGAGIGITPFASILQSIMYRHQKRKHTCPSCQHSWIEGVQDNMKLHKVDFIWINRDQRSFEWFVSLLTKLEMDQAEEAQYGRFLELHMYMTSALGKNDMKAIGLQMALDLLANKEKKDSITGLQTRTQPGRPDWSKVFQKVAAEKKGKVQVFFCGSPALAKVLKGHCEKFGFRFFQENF

In the case of `COc1ccc([Si](C)(C)[C@H]2[C@H](CCO)O[C@@]3(C(=O)N(Cc4ccc(N(C=O)c5ccccc5)cc4)c4ccccc43)[C@@H]2C)cc1`, the composite z-score is -0.308 in experiment [1]; 0.114 in experiment [6]; -0.157 in experiment [7]; -0.498 in experiment [8]; -0.074 in experiment [9]; 0.399 in [10]. In addition, the composite z-score in [12] is 0.0406. Also, the z-score was -5.81 (inactive) in experiment [2]; -0.305 (inactive) in experiment [3]; 1.92 (inactive) in [4]; -1.24 (inactive) in [5]; -0.208 (inactive) in [11]; 17.5 (active) in experiment [13]. In addition, the z-score in experiment [14] is 5.72 (inactive); in [15] it was -0.149 (inactive); in experiment [16], 1.87 (inactive); in experiment [17], 0.788; in experiment [18], 0.118 (inactive); in [19], 0.859 (inactive). The z-score in experiment [20] turned out to be 2.37.

Take `OCCCC1=CC(c2cccs2)N(Cc2cc3c(cc2Br)OCO3)CC1` (stereo not given): the composite z-score in experiment [1] was -0.094; in experiment [6], -0.0072; in experiment [7], -0.024; in experiment [8], 0.155; in experiment [9], 0.396; in [10], 1.4. Besides, in [12], the composite z-score amounted to 0.187. Besides, the z-score was -1.18 (inactive) in experiment [2]; -0.137 (inactive) in experiment [3]; 0.0563 (inactive) in [4]; -0.056 (inactive) in experiment [5]; -1.3 (inactive) in experiment [11]; 5.53 (inactive) in [13]. In addition, the z-score in experiment [14] is 0.887 (inactive); in experiment [15] it was -0.281 (inactive); in experiment [16], 0.625 (inactive); in experiment [17] it was -0.684; in experiment [18] it was -0.283 (inactive); in [19] it was -0.294 (inactive). For the same molecule, the z-score in experiment [20] was -0.768.

Take `COc1ccc(CCNC(=O)[C@@]2(Sc3ccc(C)cc3)CC(=O)N(C(C)C)[C@@H]2c2ccc(CO)cc2I)cc1`: the composite z-score in experiment [1] was -0.161; in [6] it was -0.738; in [7], -0.0986; in [8], 0.0086; in experiment [9] it was -0.622; in experiment [10] it was -0.156. For the same molecule, the composite z-score in [12] is -0.104. In addition, the z-score in experiment [2] was -0.887 (inactive); in [3] it was 0.844 (inactive); in experiment [4], -0.295 (inactive); in experiment [5] it was 0.652 (inactive); in experiment [11] it was -0.0322 (inactive); in [13] it was 5.56 (inactive). The z-score was 0.428 (inactive) in [14]; 0.445 (inactive) in experiment [15]; -0.135 (inactive) in experiment [16]; 0.394 in experiment [17]; 0.446 (inactive) in experiment [18]; -0.641 (inactive) in [19]. Further, in experiment [20], the z-score stood at 1.22.

With `C=C(CCCC)/C(=C/C[C@H](OC(=O)c1ccncc1)c1ccccc1OCCO)c1cnc2ccccc2c1`, the composite z-score was 0.265 in experiment [1]; 1.74 in experiment [6]; -0.0471 in experiment [7]; 0.609 in experiment [8]; 0.712 in experiment [9]; 1.45 in experiment [10]. Further, the composite z-score in [12] was 0.11. The z-score in experiment [2] is -0.401 (inactive); in experiment [3] it was 0.0698 (inactive); in experiment [4], -0.583 (inactive); in experiment [5] it was 0.494 (inactive); in [11], -0.244 (inactive); in [13], 23.7 (active). Moreover, the z-score in experiment [14] is 4.64 (inactive); in experiment [15], 1.08 (inactive); in [16], 1.02 (inactive); in experiment [17], 0.0376; in experiment [18], -1.22 (inactive); in experiment [19], -0.281 (inactive). Moreover, in experiment [20], the z-score is -1.45.
